Data from PubChem BioAssay (NCI).
About 83,000 compounds went through this panel and 20% of them were active in at least one assay; those are over-represented in the sample as a whole.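 Values shown are percent growth following 48 h exposure of cells in 96-well plates to a single concentration of compound; below 10 was considered active.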 The source made the active and inactive calls.

Test system: MDA-MB-468 breast
Assay: NCI-60 one-dose screen, 48 h (100 = growth as untreated, 0 = no growth, -100 = all killed)
Details: 10 µM unless noted

| Structure (SMILES) | growth |
| --- | --- |
| Oc1[nH]c2ccccc2c1/C=c1/cc2c(c(-c3ccc(C(F)(F)F)cc3)n1)=Nc1ccccc1-2 | 21.6% (inactive) |
| COc1cc(C(=O)c2cc(C(C)=O)c3c(C)cccn23)cc(OC)c1OC | 81.8% (inactive) |
| COc1ccc(C(=O)c2cc(C)c(OC)c(C)c2)c(OC)c1N(C(=O)CCl)C(=O)CCl | 3.62% (active) |
| COC(=O)[C@]12CC[C@@H](C)[C@H](C)[C@@H]1C1=CC[C@@H]3[C@@]4(C)C(C#N)=CC(C)=C4CC[C@@]3(C)[C@]1(C)CC2 | 76.7% (inactive) |
| O=C(CN1CCN(c2cc3c(cc2F)c(=O)c(C(=O)O)cn3C2CC2)CC1)Nc1cc(=O)[nH]c(=O)[nH]1 | 89.7% (inactive) |
| N#Cc1c(-c2ccc(C(F)(F)F)cc2)cc(NCC2CCS(=O)(=O)CC2)n2c1nc1ccccc12 | 78.1% (inactive) |
| Cc1ccc(Sc2oc(-c3ccc(C)cc3)nc2[P+](c2ccccc2)(c2ccccc2)c2ccccc2)cc1 | -36.5% (active) |
| Cc1c2ccccc2nc2cc3c(cc12)[C@H]1CC[C@]2(C)C(=O)CC[C@H]2[C@@H]1CC3 | 91.3% (inactive) |
| CCN1CCN(Cc2ccc(NC(=O)c3nc4ccc5[nH]ncc5c4c4c3CCCC4)cc2C(F)(F)F)CC1 | -51.9% (active) |
| COc1ccc2[nH]cc(C3(c4c[nH]c5ccc(OC)cc45)C(=O)Nc4ccc(F)cc43)c2c1 | 96.9% (inactive) |
| CCN1C(=O)N(CC)C2Nn3c(s/c(=C\c4ccc([N+](=O)[O-])cc4)c3=O)=NC21 (configuration not stated) | 7.37% (active) |
| O=[N+]([O-])c1ccc2[nH]cc(-c3c4ccccc4cc4[nH]c5ccc([N+](=O)[O-])cc5c34)c2c1 | 23.9% (inactive) |
